Results on 40 compounds are retold here after PubChem BioAssay (NCATS).

Results filed as inconclusive are left out. Entries that show only a call come without a potency. Activity calls are given as the source filed them. The call rests on the fitted dose curve; in most records, active means well fitted inhibition curve with a large enough effect in the repeat runs; inconclusive means weak or mixed curves; inactive means flat fitted curve, though single readings scatter.
Potency means the concentration at half of the fitted maximal effect.

Chain of Cytochrome P450 2D6 (Homo sapiens) (P10635 whole entry, looked up): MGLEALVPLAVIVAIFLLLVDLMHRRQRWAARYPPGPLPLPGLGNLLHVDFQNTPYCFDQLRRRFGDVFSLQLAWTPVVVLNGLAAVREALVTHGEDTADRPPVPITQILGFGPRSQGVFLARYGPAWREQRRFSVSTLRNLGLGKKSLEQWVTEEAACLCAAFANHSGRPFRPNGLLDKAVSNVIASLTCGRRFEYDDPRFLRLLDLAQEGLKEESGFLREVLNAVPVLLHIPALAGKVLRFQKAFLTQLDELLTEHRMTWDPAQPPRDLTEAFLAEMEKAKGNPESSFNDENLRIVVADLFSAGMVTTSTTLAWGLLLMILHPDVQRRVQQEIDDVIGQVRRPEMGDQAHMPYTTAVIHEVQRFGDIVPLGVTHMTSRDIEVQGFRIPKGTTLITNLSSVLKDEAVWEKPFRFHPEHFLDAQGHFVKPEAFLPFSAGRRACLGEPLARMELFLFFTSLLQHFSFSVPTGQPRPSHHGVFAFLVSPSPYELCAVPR

The target in the experiment is Cytochrome P450 2D6 (Homo sapiens) (UniProt P10635). Description: Cytochrome P450 family 2 subfamily D member 6 (CYP2D6) small molecule antagonists: luciferase biochemical (cell-free) qHTS assay (AID 1645840). Further: nearly all actives have a fitted effect of over 55% in size. The settings on record: P450-Glo CYP2D6 enzyme, luciferin luminescence, 1 h; series mostly up to 57.4 µM. As for the experimental part:
National Center for Advancing Translational Sciences [NCATS] Assay Overview: Cytochrome P450 (CYP) enzymes are membrane-bound hemeproteins that play a key role in metabolism of drugs and xenobiotics. Assaying the effect of chemicals on CYP isozymes is useful to minimize the adverse drug reactions and toxicities in drug development process. Chemical compounds were tested for their effect on CYP enzyme activities by using P450-Glo (TM) screening systems (Promega Corporation, Madison, WI). These systems provide a luminescent method containing proluciferin substrates and are converted to luciferin products by CYP isozymes. The luciferin products formed are detected with a luciferin detection reagent, and the amount of light produced is proportional to CYP activity. P450-Glo (TM) CYP2D6 screening system (Catalog. No. V9890) was used to detect the compounds that interfere in CYP2D6 activity.
Assay Protocol Summary: Two ul of enzyme-substrate mix was dispensed into medium binding white/solid 1536-well plates (Greiner Bio-One North America Inc., Monroe, NC) using a Flying Reagent Dispenser (FRD, Aurora Discovery, San Diego, CA). […] The assay plates were incubated at room temperature for 10 min. Then 2 ul of NADPH regeneration solution was added to each well of the assay plates using an FRD and incubated at room temperature for 1 h. The reaction was stopped by adding 4 ul of detection reagent using an FRD and after 20 min incubation at room temperature, the luminescence signal was measured using a ViewLux plate reader (Perkin Elmer, Shelton, CT). Data were expressed as relative luminescence units.
For orientation: Quantitative high-throughput screening tests each substance at several concentrations.
In the case of `CC(CSC(=O)c1ccccc1)C(=O)N1C[C@@H](Sc2ccccc2)C[C@H]1C(=O)O` (stereo not given in full), the Potency entry was “inactive”.

For the compound `NS(=O)(=O)c1ccc(NC(=O)CCC(=O)O)cc1`, the Potency entry is “inactive”.

On to `O=C(O)/C=C/c1ccc(Cn2ccnc2)cc1`, for which the Potency result was “inactive”.

`O=C(OOC(=O)c1ccccc1)c1ccccc1`: the Potency entry was “inactive”.

In the case of `C[N+](C)(C)CC(O)CC(=O)[O-]` (stereo not given), the Potency result is “inactive”.

On to `CC(=O)OCC(COC(C)=O)OC(C)=O`, for which the Potency result was “inactive”.

Consider `Cc1cc(NC(=O)C2=C(O)c3ccccc3S(=O)(=O)N2C)no1`, for which the Potency entry is “inactive”.

Take `CCCCCCCC(=O)OCC(O)CO` (stereo not given): the Potency entry was “inactive”.

Turning to `Nc1ncnc(Nc2ccccc2)n1`, the Potency entry was “inactive”.

On to `CCCCCCCC(=O)OCC(COC(=O)CCCCCCC)OC(=O)CCCCCCC`, for which the Potency entry was “inactive”.

For the compound `CN1C(C)(C)CCCC1(C)C`, the Potency was 3.89 µM (active).

Turning to `O=C1C(c2[nH]c3ccccc3c2O)=Nc2ccccc21`, the Potency result was “inactive”.

Take `FC(F)(F)C(Cl)Br` (stereo not given): the Potency entry is “inactive”.

For the compound `COc1ccc(C(=O)NCc2ccc(OCCN(C)C)cc2)cc1OC`, the Potency entry was “inactive”.

As for `O=S1(=O)OC(c2ccc(O)cc2)(c2ccc(O)cc2)c2ccccc21`, the Potency entry is “inactive”.

In the case of `CCCCCCCCCCCCCCCCCCO`, the Potency entry is “inactive”.

Regarding `COc1cc(C(=O)NCCCCCC(=O)O)cc(OC)c1OC`, the Potency entry is “inactive”.

On to `CC1(c2ccccc2)OC(C(=O)O)=CC1=O` (stereo not given), for which the Potency entry was “inactive”.

On to `CC(C)CCOC(=O)c1ccc(N(C)C)cc1`, for which the Potency result is “inactive”.

With `Nc1ccc(C(=O)Oc2ccccc2)c(O)c1`, the Potency entry is “inactive”.

With `NS(=O)(=O)c1ccc(C(=O)O)cc1`, the Potency entry is “inactive”.

As to `CC[N+](CC)(CC(=O)Nc1c(C)cccc1C)Cc1ccccc1`, the Potency entry is “inactive”.

`CC[C@H](C)[C@H](N)C(=O)O`: the Potency result was “inactive”.

Take `CCCCCCCCCCC(CO)CCCCCCCC` (stereo not given): the Potency result is “inactive”.

On to `CC(=O)N[C@@H](Cc1ccc(O)cc1)C(=O)O`, for which the Potency result was “inactive”.

Turning to `Cc1cc(C)c(NC(=O)CN(CC(=O)O)CC(=O)O)c(C)c1Br`, the Potency result is “inactive”.

Take `CC(=O)OCC(=O)[C@@]1(O)CC[C@H]2[C@@H]3CCC4=CC(=O)C=C[C@]4(C)[C@@]3(F)[C@@H](O)C[C@@]21C`: the Potency entry is “inactive”.

As for `O=C(O)CCC(=O)O`, the Potency result is “inactive”.

Turning to `CC(=O)NS(=O)(=O)c1ccc(N)cc1`, the Potency result is “inactive”.

For `O=C(O)c1cc(=O)c2ccccc2o1`, the Potency entry was “inactive”.

For `O=C(NCC(O)CO)c1c(I)c(C(=O)NCC(O)CO)c(I)c(N(CCO)C(=O)CO)c1I` (stereo not given), the Potency result was “inactive”.

As for `CN1C[C@@H]2C[C@H]1CN2c1cc2c(cc1F)c(=O)c(C(=O)O)cn2C1CC1`, the Potency entry is “inactive”.

In the case of `COc1ccc(-c2cc(=O)c3c(O)cc(O[C@@H]4O[C@H](CO[C@@H]5O[C@@H](C)[C@H](O)[C@@H](O)[C@H]5O)[C@@H](O)[C@H](O)[C@H]4O)cc3o2)cc1O`, the Potency entry was “inactive”.

As for `O[C@@H]1CO[C@H]2[C@@H]1OC[C@@H]2O`, the Potency result was “inactive”.

As to `OC[C@@H](O)[C@@H](O)[C@H](O)[C@H](O)CO`, the Potency result was “inactive”.

Take `Cc1ccc(C(C)C)c(O)c1`: the Potency entry is “inactive”.

As to `Nc1ccc(S(=O)(=O)c2ccc(N)cc2)cc1`, the Potency result was “inactive”.

For `OCC(O)CS` (stereo not given), the Potency result was “inactive”.

With `O=C1CC[C@@H](C(=O)O)N1`, the Potency entry was “inactive”.

In the case of `CN/C(=C\[N+](=O)[O-])NCCSCc1csc(CN(C)C)n1`, the Potency result was “inactive”.
